# Reference: the supplement of paper PMC8728848
# Only a selection was taken, and the strongest signals are over-represented in it overall.
# B1: Di AAL2 (Agrocybe aegerita) (protein)
# chain: MTSNVITQDLPIPVASRGFADIVGFGLDGVVIGRNAVNLQPFLAVKNFAQNAGGWLTTKHVRLIADTTGTGKGDIVGFGNAGVYVSVNNGKNTFADPPKMVIANFGYDAGGWRVEKHLRYLADIRKIGRADIIGFGEKGVLVSRNNGGLNFGPATLVLKDFGYDAGGWRLDRHLRFLADVTGNGHLDIVGFGDKHVFISRNNGDGTFAPAKSVIDNFCIDAGGWKIGDHPRFVADLTGDGTADIIGCGKAGCWVALNNGGGVFGQVKLVINDFGTDKGWQAAKHPRFIADLTGNGRGDVVGFGNAGVYVALNNGDGTFQSAKLVLKDFGVQQGWTVSKHRRFVVDLTGDGCADIIGFGEKETLVSYNDGKGNFGPVKALTNDFSFSGGKWAPETTVCWMANLDSSRHPAPAPMTSNVITQDLPIPVASRGFADIVGFGLDGVVIGRNAVNLQPFLAVKNFAQNAGGWLTTKHVRLIADTTGTGKGDIVGFGNAGVYVSVNNGKNTFADPPKMVIANFGYDAGGWRVEKHLRYLADIRKIGRADIIGFGEKGVLVSRNNGGLNFGPATLVLKDFGYDAGGWRLDRHLRFLADVTGNGHLDIVGFGDKHVFISRNNGDGTFAPAKSVIDNFCIDAGGWKIGDHPRFVADLTGDGTADIIGCGKAGCWVALNNGGGVFGQVKLVINDFGTDKGWQAAKHPRFIADLTGNGRGDVVGFGNAGVYVALNNGDGTFQSAKLVLKDFGVQQGWTVSKHRRFVVDLTGDGCADIIGFGEKETLVSYNDGKGNFGPVKALTNDFSFSGGKWAPETTVCWMANLDSSRH
# Assays:
# Assay in all cases: glycan array binding signal (z-score within array); higher = stronger binding
# Settings in all cases: glycan notation: IUPAC condensed, linker removed
# [1] = biological target: GlcNAc(b1-3)Gal(b1-4)GlcNAc(b1-3)Gal(b1-4)GlcNAc(b1-3)Gal(b1-4)GlcNAc(b1-3)Gal(b1-4)GlcNAc(b1-2)Man(a1-3)[GlcNAc(b1-3)Gal(b1-4)GlcNAc(b1-3)Gal(b1-4)GlcNAc(b1-3)Gal(b1-4)GlcNAc(b1-3)Gal(b1-4)GlcNAc(b1-2)Man(a1-6)]Man(b1-4)GlcNAc(b1-4)[Fuc(a1-6)]GlcNAc
# Method in brief: (§1)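 Glycan array data came from 3228 arrays in the Consortium for Functional Glycomics database, and only arrays with an available protein sequence were kept. Glycan names were put into IUPAC-condensed notation, and columns mapping to the same glycan were averaged. The binding signal is a within-array Z-score, averaged across arrays of one protein sequence run at different concentrations or buffers and across linkers. A negative Z-score can be read as non-binding.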
# [2] = biological target: GlcNAc(b1-3)Gal(b1-4)GlcNAc(b1-3)Gal(b1-4)GlcNAc(b1-3)Gal(b1-4)GlcNAc(b1-3)Gal(b1-4)GlcNAc(b1-2)[GlcNAc(b1-3)Gal(b1-4)GlcNAc(b1-3)Gal(b1-4)GlcNAc(b1-3)Gal(b1-4)GlcNAc(b1-3)Gal(b1-4)GlcNAc(b1-6)]Man(a1-6)[GlcNAc(b1-3)Gal(b1-4)GlcNAc(b1-3)Gal(b1-4)GlcNAc(b1-3)Gal(b1-4)GlcNAc(b1-3)Gal(b1-4)GlcNAc(b1-2)Man(a1-3)]Man(b1-4)GlcNAc(b1-4)[Fuc(a1-6)]GlcNAc
# Method in brief: as §1
# [3] = biological target: Man(a1-3)[Man(a1-6)]Man(a1-6)[Man(a1-3)]Man(b1-4)GlcNAc(b1-4)GlcNAc
# Method in brief: as §1
# [4] = biological target: Man(a1-3)[Man(a1-6)]Man(b1-4)GlcNAc(b1-4)[Fuc(a1-6)]GlcNAc
# Method in brief: as §1
# [5] = biological target: Neu5Ac(a2-3)Gal(b1-3)[Neu5Ac(a2-6)]GlcNAc(b1-3)[Fuc(a1-3)[Gal(b1-4)]GlcNAc(b1-6)]Gal(b1-4)Glc
# Method in brief: as §1
# [6] = biological target: Neu5Ac(a2-3)Gal(b1-4)GlcNAc(b1-6)GalNAc
# Method in brief: as §1
# [7] = biological target: Neu5Ac(a2-3)Gal(b1-4)[Fuc(a1-3)]GlcNAc(b1-6)[Gal(b1-3)]GalNAc
# Method in brief: as §1
# [8] = biological target: Neu5Ac(a2-3)[GalNAc(b1-4)]Gal(b1-4)GlcNAc(b1-3)GalNAc
# Method in brief: as §1
# [9] = biological target: Neu5Ac(a2-6)Gal(b1-4)GlcNAc(b1-2)Man(a1-3)[GlcNAc(b1-4)][Neu5Ac(a2-6)Gal(b1-4)GlcNAc(b1-2)Man(a1-6)]Man(b1-4)GlcNAc(b1-4)GlcNAc
# Method in brief: as §1
# [10] = biological target: Neu5Ac(a2-6)Gal(b1-4)GlcNAc(b1-3)[Neu5Ac(a2-6)Gal(b1-4)GlcNAc(b1-6)]GalNAc
# Method in brief: as §1
# [11] = biological target: Neu5Ac(a2-6)GlcNAc(b1-4)GlcNAc(b1-4)GlcNAc
# Method in brief: as §1
# [12] = biological target: Neu5Ac(a2-8)Neu5Ac(a2-3)[GalNAc(b1-4)]Gal(b1-4)Glc
# Method in brief: as §1
# [13] = biological target: Neu5Ac(a2-8)Neu5Ac(a2-8)Neu5Ac(a2-3)[Gal(b1-3)GalNAc(b1-4)]Gal(b1-4)Glc
# Method in brief: as §1
# [14] = biological target: Neu5Ac(a2-8)Neu5Ac(a2-8)Neu5Ac(a2-3)[GalNAc(b1-4)]Gal(b1-4)Glc
# Method in brief: as §1
binder,measurement,setting,value
B1,glycan array binding signal (z-score),[1],5.09
same,glycan array binding signal (z-score),[2],5.69
same,glycan array binding signal (z-score),[3],-0.333
same,glycan array binding signal (z-score),[4],-0.327
same,glycan array binding signal (z-score),[5],-0.313
same,glycan array binding signal (z-score),[6],-0.218
same,glycan array binding signal (z-score),[7],-0.336
same,glycan array binding signal (z-score),[8],-0.285
same,glycan array binding signal (z-score),[9],-0.319
same,glycan array binding signal (z-score),[10],-0.251
same,glycan array binding signal (z-score),[11],-0.302
same,glycan array binding signal (z-score),[12],-0.29
same,glycan array binding signal (z-score),[13],-0.297
same,glycan array binding signal (z-score),[14],-0.284
